Pf growth 48h: Primary qHTS for delayed death inhibitors of the malarial parasite plastid, 48 hour incubation; P. falciparum luciferase growth in erythrocytes, 48 h; 310,000 compounds, 5.9% hits; Potency, µM (doses to about 28.7 µM), for the others: top-dose activity change, negative = inhibition, most hits filed as inhibitors; also: potency is read from the fitted curve at half-maximal effect; % is scaled to controls: 0 for no effect and ±100 for the full control effect
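Parasite viability was followed by luminescence of a genomically integrated firefly luciferase. Cultures held 0.1% parasitemia at 2% hematocrit (final), incubated under 5% CO2 at 37 C.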
Sm TGR block: qHTS Assay for the Inhibitors of Schistosoma Mansoni Peroxiredoxins. Schistosoma mansoni thioredoxin glutathione reductase (TGR), Q962Y6. purified TGR, DTNB reduction, TNB absorbance 405 nm. Potency, µM (highest dose often 114 µM), without a hit: top-dose activity change, negative = inhibition, most hits filed as inhibitors. 360,000 compounds, 3% hits; also: potency is read from the fitted curve at half-maximal effect; % is scaled to controls: 0 for no effect and ±100 for the full control effect; nearly all actives have a fitted effect of over 60% in size
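Kinetic colorimetric format: TGR-catalysed, NADPH-driven DTNB reduction monitored via TNB absorbance. Enzyme dispensed at 20 nM; compound exposure 15 min at room temperature before reaction start.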
CHX counter: Cycloheximide Counterscreen for Small Molecule Inhibitors of Shiga Toxin; cell reporter, cycloheximide protein synthesis inhibition counterscreen; max response, %; 300,000 compounds, 12% hits; in the data active = max response mostly above about 13%, no sharp cut-off; inactive = mostly below about 14%; also: read at 38.3 µM for the half of the compounds with a filed dose; 0% is about no effect
Pf growth 96h: Primary qHTS for delayed death inhibitors of the malarial parasite plastid, 96 hour incubation. P. falciparum luciferase reporter growth, 96 h. AID 504834, 2011. Potency, µM (titrated, usually from 28.7 µM), without a hit: at the highest dose activity change, negative = inhibition, usual class: inhibitors. 320,000 compounds, 6.9% hits; also: potency is read from the fitted curve at half-maximal effect; % is scaled to controls: 0 for no effect and ±100 for the full control effect
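Erythrocytes infected with luciferase-expressing P. falciparum were dispensed at 2% hematocrit and 0.05% parasitemia (final), then incubated with compounds 96 hours at 37 C in 5% CO2. Luminescence after detection reagent addition reported growth.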
Shiga toxin inh: A qHTS for Small Molecule Inhibitors of Shiga Toxin; Vero cells, Shiga toxin protein synthesis inhibition reporter; inhibition, % at 38.7 µM; 290,000 compounds, 9.2% hits; AID 2315, 2010; in the data active = inhibition mostly above about 28%, no sharp cut-off; inactive = mostly below about 43%; also: 0% is about no effect
NS1 function inh: qHTS Assay for Inhibitors of Influenza NS1 Protein Function; Potency, µM (doses to about 46.1 µM), without a hit: at the top dose activity, positive = more growth; 270,000 compounds, 0.4% hits; calls by dose curve; also: potency is read from the fitted curve at half-maximal effect; actives are rising curves; nearly all actives have a fitted effect of over 50% in size
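In this qHTS, NS1 from influenza A is expressed in budding yeast, where it slows growth. Cells are switched from glucose to 2% galactose medium (pH 6.0, -URA), treated with compound, and growth recovery is read at OD600.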
The depositor's hits bear a star; ? = inconclusive; . = no result given; [ ] = dose if it differs, or a comment. The list is not random: actives were taken first. Their share in the collection is about 21%. Unless noted, calls follow the shape of the dose curve; as a rule, active = well fitted curve in the direction sought with a large enough effect; inconclusive = small, poorly fitted or top-dose-only effect, or another doubt; inactive = no such curve, though single readings can be large; an effect the other way counts as inactive or inconclusive.

SMILES | Pf growth 48h | Sm TGR block | CHX counter | Pf growth 96h | Shiga toxin inh | NS1 function inh
COc1ccc(N/C=C\C(=O)c2ccc3c(c2)OCO3)cc1 | 288.8% | 1.3% | 63.2* | . | 87.7* | -138.5%
COc1cc(F)ccc1S(=O)(=O)N1CCN(Cc2ccccc2)CC1 | -10.8% | -0.4% | 1.2 | ? | . | 6.0%
COc1cc(Cl)c(C)cc1NC(=O)c1c(C)oc2nc(C)nc(N3CCCC3)c12 | . | 15.3% | . | . | . | .
Cc1ccc2c(c1)sc1nc(=O)n(-c3ccccc3)c(=O)n12 | 406.2% | -1.8% | 44.6* | 138.7% | 93.0* | 0.9%
Cc1ccc(NC(=O)c2nc(S(=O)(=O)Cc3ccccc3C)ncc2Cl)cc1C | 31.4% | 11.2µM* | 37.2* | ? | 39.0* | -6.4%
CC(C)c1nnc(NC(=O)c2nc(S(=O)(=O)Cc3ccccc3)ncc2Cl)s1 | -11.2% | 39.8µM* | 67.1* | 28.6% | 74.9* | 13.3%
CCc1nnc(NC(=O)c2nc(SCc3ccccc3C)ncc2Cl)s1 | . | -7.8% | . | . | . | .
O=C(NCC1CCCO1)c1ccc2nc(N3CCCCC3)sc2c1 (stereo unspecified) | 63.4% | -1.8% | 51.1* | -20.5% | 88.0* | -37.6%
O=C1Nc2ccccc2N=C(c2ccccc2)c2ccccc21 | ? | -0.4% | 19.9* | ? | 17.3 | -5.5%
COc1ccc(Br)cc1[C@@H]1Nc2ccc(C(=O)O)cc2[C@@H]2C=CC[C@@H]21 | . | -19.6% | . | . | . | .
Cc1c(C(=O)N2CCCCC2)c(S(=O)(=O)N2CCN(c3ccccc3F)CC2)c(C)n1C | ? | -0.6% | 8.8 | ? | -4.1 | -4.9%
Cc1ccc(/C=C/c2nnc(-c3cccc(C)c3)o2)cc1 | 2.2% | -0.3% | 18.0 | 5.1% | -2.3 | -9.3%
O=C(OC1CCCCC1)c1ccc2c(c1)C1C=CCC1C(C(=O)O)N2 (stereo unspecified) | 20.5% | 3.16µM* | 7.9 | ? | -11.3 | 17.2%
COc1ccc(CCNC(=O)CCCn2c(=O)c3ccccc3n(CC(=O)Nc3ccc(C)cc3Cl)c2=O)cc1OC | . | 4.6% | . | . | . | .
O=C(NC1CCSc2ccccc21)c1cc([N+](=O)[O-])ccc1N1CCOCC1 (stereo unspecified) | ? | -2.5% | . | ? | . | .
COc1ccc(/C=C/C(=O)Nc2ccccc2C)cc1S(=O)(=O)N1CCOCC1 | ? | 15.0% | 62.4* | ? | 66.1* | -5.9%
O=C(COc1cc2oc(=O)c3c(c2cc1Cl)CCC3)Nc1ccc(CN2CCOCC2)cc1 | 10.9% | -11.2% | 3.4 | 15.0% | -5.2 | -4.6%
O=C(Cn1c(=O)n(-c2ccccc2)c(=O)c2c3c(sc21)CCCC3)Nc1cccc(F)c1 | . | -0.5% | . | . | . | .
N#CC(C#N)=Cc1cc(O)c(O)c(O)c1 | 7.57µM* | . | . | 10.7µM* | . | 15.6%
O=C(O)C1Nc2c(O)cccc2C2C=CCC12 (stereo unspecified) | 10.2% | 8.91µM* | -2.8 | 14.7µM* | -14.2 | 8.1%
COC(C(=O)Nc1ccnn1C1CCN(Cc2ccc(CO)o2)CC1)c1ccccc1 (stereo unspecified) | 24.5% | -17.1% | 11.1 | 39.7% | -3.9 | 4.4%
COc1ccc2c(c1)cc(CNc1ccc(OC)c(OC)c1)c(=O)n2CC(=O)Nc1ccccc1C | . | -22.7% | . | . | . | .
O=C(CCC1COc2ccccc2O1)NCc1ccco1 (stereo unspecified) | 4.9% | 39.8µM* | -3.4 | 45.2% | -8.1 | 1.6%
CC(C)Sc1ncc(Cl)c(C(=O)Nc2nnc(C(C)C)s2)n1 | . | -0.3% | . | . | . | .
COc1ccc(-c2noc(N3CCN(c4ccc(C)cc4)C(C)C3)n2)cc1OC (stereo unspecified) | . | 0.0% | . | . | . | .
SMILES | Pf growth 48h | Sm TGR block | CHX counter | Pf growth 96h | Shiga toxin inh | NS1 function inh
O=C(NCc1nnc2c(C(F)(F)F)cc(Cl)cn12)c1cccnc1 | 33.1% | 1.2% | -2.9 | 25.9% | -12.3 | -0.3%
Oc1cc(Cl)ccc1Oc1ccc(Cl)cc1Cl | 9.53µM* | . | -1.3 | 6.01µM* | 6.7 | .
CCc1cccc(C)c1NC(=O)Cn1ncc2c3ccccc3n(Cc3ccccc3)c2c1=O | . | 6.0% | . | . | . | .
COc1ccc(NC(=O)NC23CC4CC(CC(C4)C2)C3)cc1OC | ? | -4.9% | 9.2 | ? | -2.4 | 21.3%
Cc1cccc(NC(NC(=O)c2ccccc2[N+](=O)[O-])C(Cl)(Cl)Cl)c1 (stereo unspecified) | -22.9% | 3.0% | 0.5 | -4.8% | -17.1 | -18.5%
O=C(CCC1COc2ccccc2O1)NCC1COc2ccccc2O1 (stereo unspecified) | 0.8% | -4.3% | 1.2 | . | 2.9 | -44.9%
Brc1ccccc1-c1nnc(-c2cccnc2)o1 | 84.5% | 2.0% | 29.5* | 1.9% | 48.9* | -8.2%
OC1(c2ccc(Cl)c(Cl)c2)C[n+]2ccccc2N1Cc1ccccc1 (stereo unspecified) | 3.7µM* | -17.7% | -0.8 | ? | -15.9 | -0.5%
CN(C)C(=O)NC(Nc1cccc([N+](=O)[O-])c1)C(Cl)(Cl)Cl (stereo unspecified) | ? | 20µM* | -6.3 | 20.0% | 85.4 | .
O=C(NCCCc1ccccc1)c1ccc(-n2cncn2)c([N+](=O)[O-])c1 | ? | 4.5% | . | 3.0% | . | .
OC1(c2ccccc2)CCN(Cc2ccccc2)CC1 | 3.3% | 5.3% | 10.2 | ? | -13.7 | .
Cc1cc(C)nc(SCC2COc3ccccc3O2)n1 (stereo unspecified) | 40.7% | 13.1% | 24.2 | 87.0% | 78.6* | -67.6%
O=C(/C=C\Nc1ccc2c(c1)OCO2)c1ccccn1 | 67.0% | 1.8% | -4.2 | ? | -22.1 | -22.7%
O=C(COc1cc2oc(=O)c3c(c2cc1Cl)CCC3)NCCCN1CCCC1=O | ? | -9.8% | -1.5 | 13.1µM* | -1.6 | -8.6%
Cc1ccccc1CS(=O)(=O)c1ncc(Cl)c(C(=O)Nc2nnc(C(C)C)s2)n1 | . | 20µM* | . | . | . | .
Cn1c(=O)c2sccc2n2c(CCC(=O)N3CCN(c4ccc(F)cc4)CC3)nnc12 | . | -2.0% | . | . | . | .
O=C(NCC1CCCO1)c1ccc(N2CCCCC2)nc1 (stereo unspecified) | 61.7% | -8.8% | 27.6* | ? | 40.5* | 0.8%
CCc1ccc(NC(=O)C(=S)NC2CCCCC2)cc1 | 165.5% | 18.1% | 23.1* | 234.0% | 57.4* | -3.0%
Nc1nc(SCC(=O)Nc2ccc(Cl)cn2)n[nH]1 | 0.6% | 3.5% | -1.0 | 16.0% | -3.6 | .
COc1ccccc1C(O)P(=O)(OCC(C)C)c1ccc(N(C)C)cc1 (stereo unspecified) | ? | 4.9% | -3.7 | -24.9% | -15.4 | 5.6%
CCOc1ccc(NC(=O)NC23CC4CC(CC(C4)C2)C3)cc1 | -16.5% | -4.0% | 14.9* | 9.0% | 34.2 | -31.4%
CCCc1nnc(NC(=O)c2nc(S(=O)(=O)Cc3ccc(C)cc3)ncc2Cl)s1 | 11.4% | 25.1µM* | 30.5* | ? | 44.4* | 9.9%
